MEKK3 PB1 HTS: modulators (inhibitors or enhancers) of MEK5 binding to human MEKK3 PB1 domain; Q99759; bead-based flow cytometry, Alexa488-MEK5 binding to MEKK3; actives lie on both sides; 0 = blocked by unlabeled MEK5, 100 = vehicle; binding response (% of control), % at 10 µM; hit rate 1.4% among 290,000;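 active = binding response more than 3 SD above or below the average of its plate-row segment, actives on both sides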;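 note: Alexa488 bead fluorescence after subtracting the streptavidin-only scavenger bead signal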
Target sequence (Q99759 whole entry, looked up, the tested form may be a part): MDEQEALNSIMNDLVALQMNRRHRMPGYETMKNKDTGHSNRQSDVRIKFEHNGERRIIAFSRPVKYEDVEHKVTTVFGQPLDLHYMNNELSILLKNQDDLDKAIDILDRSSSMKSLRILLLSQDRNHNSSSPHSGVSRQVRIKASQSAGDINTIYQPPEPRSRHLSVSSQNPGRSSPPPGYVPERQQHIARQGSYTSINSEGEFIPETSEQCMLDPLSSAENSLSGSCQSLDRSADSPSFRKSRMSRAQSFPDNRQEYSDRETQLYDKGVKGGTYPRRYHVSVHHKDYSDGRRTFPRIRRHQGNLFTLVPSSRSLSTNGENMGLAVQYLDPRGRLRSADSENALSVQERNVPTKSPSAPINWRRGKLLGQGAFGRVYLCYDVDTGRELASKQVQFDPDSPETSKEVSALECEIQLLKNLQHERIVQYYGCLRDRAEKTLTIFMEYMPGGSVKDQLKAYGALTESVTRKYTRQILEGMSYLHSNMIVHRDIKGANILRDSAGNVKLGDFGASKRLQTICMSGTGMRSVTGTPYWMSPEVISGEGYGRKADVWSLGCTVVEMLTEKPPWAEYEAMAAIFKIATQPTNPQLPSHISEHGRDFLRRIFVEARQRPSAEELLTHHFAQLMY
GRK2 inh: blocks RNA aptamer binding to human GRK2; P25098; bead flow cytometry, FAM-aptamer displacement from GRK2; inhibition of aptamer binding, % at 10 µM; hit rate 0.59% among 330,000; AID 488847;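 active = inhibition of aptamer binding above 40%, roughly 3 SD of noise, on plates passing a quality check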;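 note: median bead fluorescence of bound FAM aptamer so fluorescent compounds give negative values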
MEKK2mut PB1 HTS: signal of MEK5 binding to mutant human MEKK2 PB1 domain. bead flow cytometry, Alexa488-MEK5 binding to MEKK2 mutant. percent response, % at 10 µM. hit rate 0.35% among 290,000. AID 1530; in the data active = percent response above about 24%, passing the limit was not always enough
MEKK2wt PB1 HTS: raises or lowers MEK5 binding to wildtype human MEKK2 PB1 domain; hit rate 1.1% among 290,000; bead flow cytometry, Alexa488-MEK5 binding to MEKK2 WT; actives lie on both sides; AID 1531; Q9Y2U5; binding response (% of control), % at 10 µM; in the data active = binding response below about 67% or above about 130%
MEKK2wt confirm: raises or lowers MEK5 binding to wildtype human MEKK2, retest; bead flow cytometry, Alexa488-MEK5 binding to MEKK2 WT; actives lie on both sides; hit rate 2.4% among 5,900; binding response (% of control), % at 10 µM; AID 1892; shares compounds with MEKK3 PB1 HTS; in the data active = binding response below about 16% or above about 210%; inactive = in between
MEKK2mut-MEK5: signal of MEK5 binding to mutant human MEKK2, retest; shares compounds with MEKK3 PB1 HTS; percent response, % at 10 µM; hit rate 2% among 5,900; bead flow cytometry, Alexa488-MEK5 binding to MEKK2 mutant; in the data active = percent response mostly above about 71%, no sharp cut-off; inactive = mostly below about 38%;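 note: higher means compound restores mutant binding toward wildtype level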
MEKK3-MEK5 inh: MEKK3-MEK5 PB1 inhibition, single concentration confirmation | shares compounds with MEKK3 PB1 HTS | bead flow cytometry, Alexa488-MEK5 binding to MEKK3; active compounds read low | binding response (% of control), % at 10 µM | hit rate 1.8% among 5,900;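 active = binding response below 72% of control, or above a set upper limit, though filed actives all read lower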;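 note: 100% = DMSO only wells and 0% = binding blocked by excess unlabeled MEK5; lower values mean stronger disruption of MEK5 binding to MEKK3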
Starred values were filed as active, the others as inactive; . = no result shown; [ ] = dose if it differs, or a comment. An excerpt weighted towards active compounds, which were near 2.5% of everything screened.

SMILES	MEKK3 PB1 HTS	GRK2 inh	MEKK2mut PB1 HTS	MEKK2wt PB1 HTS	MEKK2wt confirm	MEKK2mut-MEK5	MEKK3-MEK5 inh
O=C(Cc1cccs1)Nc1nc2c(s1)CCCC2	51.0*[inhibitor]	4.0	-19.0	64.0	100.0	-2.0	96.0
CC(=O)Nc1ccc(N=Cc2c(O)c3ccccc3oc2=O)cc1	101.0	6.0	-6.0	100.0	.	.	.
CCOC(=O)C1=C(O)c2ccccc2C(=O)/C1=C\c1ccc(C)cc1	68.0*[inhibitor]	7.0	0.0	95.0	98.0	0.0	103.0
Cc1ccc(C(=O)CNc2ccc(Cl)cc2)cc1	1.0*[inhibitor]	0.0	-47.0	1.0*[inhibitor]	100.0	-5.0	101.0
O=C(/C=C/c1ccc(F)cc1)NCCC1=CCCCC1	96.0	0.0	-2.0	95.0	.	.	.
O=C(O)C1C2C=CC(C2)C1C(=O)Nc1ccc(Cl)c(Cl)c1 (stereo not drawn)	103.0	2.0	26.0*	104.0	96.0	-1.0	98.0
CCOc1cccc2cc(C(=O)N3CCN(C/C=C/c4ccccc4)CC3)c(=O)oc12	94.0	0.0	0.0	100.0	.	.	.
O=C(CCSc1nnc(-c2ccc(O)cc2)o1)N1CCOCC1	101.0	3.0	-3.0	100.0	.	.	.
CC(C)CCn1c(Oc2ccccc2Cl)nc2c1c(=O)n(C)c(=O)n2C	103.0	2.0	-3.0	99.0	.	.	.
CN(C)CCCN1c2ccccc2Sc2ccc(C(F)(F)F)cc21	112.0	0.0	13.0	154.0*	144.0	26.0	106.0
C=CCOc1ccc(C2NC(=S)NC3=C2CCc2ccccc23)cc1 (stereo not drawn)	94.0	6.0	-17.0	93.0	.	.	.
Cn1nc(-c2ccc(Cl)cc2)c2cc(C(=O)NCCCN3CCCC3)sc21	105.0	0.0	21.0	201.0*	176.0	37.0	106.0
COc1ccc(-c2nc(-c3cccc(C)c3)nc(N3CCN(C)CC3)c2C#N)cc1	107.0	0.0	32.0*	144.0	149.0	38.0	108.0
COc1ccc(C2c3ccc4ccccc4c3Oc3ncn(CCN4CCOCC4)c(=N)c32)cc1 (stereo not drawn)	108.0	0.0	24.0	179.0*	172.0	42.0	112.0
CC1=C(C(N)=O)C(c2ccc(Cl)c(Cl)c2)n2ncnc2N1 (stereo not drawn)	100.0	0.0	4.0	106.0	.	.	.
Cn1c(=O)c2sccc2n(CC(=O)NCCC2=CCCCC2)c1=O	104.0	1.0	3.0	99.0	.	.	.
Cc1cc(C(=O)NCc2ccc(S(N)(=O)=O)cc2)c(C)o1	105.0	0.0	5.0	107.0	.	.	.
COCCCNC(=S)Nc1ccc(C)cc1	97.0	0.0	-1.0	98.0	.	.	.
CCCCNC(=S)NCC(c1ccccc1)c1c[nH]c2ccccc12 (stereo not drawn)	103.0	0.0	13.0	106.0	.	.	.
Cc1c(NC(=O)/C(=C\c2ccccc2)NC(=O)c2ccccc2)c(=O)n(-c2ccccc2)n1C	130.0*	2.0	8.0	125.0	102.0	0.0	101.0
O=C(CSc1nnc(CNc2cccc(Cl)c2)o1)OC1CCCCC1	103.0	0.0	1.0	106.0	.	.	.
CN(C)CCCNC(=O)CCc1nc2ccccc2c(=O)[nH]1	101.0	1.0	5.0	103.0	.	.	.
CCN(CC)CCCCN1c2ccccc2Sc2ccccc21	109.0	0.0	12.0	136.0*	138.0	26.0	109.0
NS(=O)(=O)c1ccc(N/N=C/c2cn(-c3ccccc3)nc2-c2ccccc2)c([N+](=O)[O-])c1	102.0	2.0	0.0	96.0	.	.	.
CCCCN(C)C(=O)Cn1c(=O)oc2cc(S(=O)(=O)N3CC(C)CC(C)C3)ccc21 (stereo not drawn)	132.0*	0.0	29.0	117.0	111.0	9.0	102.0
SMILES	MEKK3 PB1 HTS	GRK2 inh	MEKK2mut PB1 HTS	MEKK2wt PB1 HTS	MEKK2wt confirm	MEKK2mut-MEK5	MEKK3-MEK5 inh
COc1ccccc1OC(C)C(=O)O (stereo not drawn)	95.0	2.0	-3.0	100.0	.	.	.
CN1/C(=C\C=Nc2cc(S(=O)(=O)N3CCOCC3)ccc2N2CCOCC2)C(C)(C)c2ccccc21	137.0*	2.0	0.0	111.0	124.0	10.0	104.0
CCN(CC)c1ccc(/C=N/Nc2ccccc2)c(O)c1	106.0	0.0	13.0	136.0*	102.0	0.0	105.0
CCCCCCOC(=O)C(C#N)c1nc2ccccc2nc1N1CCOCC1 (stereo not drawn)	98.0	1.0	0.0	98.0	.	.	.
O=C(NCCCN1CCOCC1)c1cc(Cl)ccc1[N+](=O)[O-]	206.0*	0.0	2.0	114.0	99.0	2.0	100.0
OCc1ccccc1OCCCN1CCC(Cc2ccccc2)CC1	112.0	0.0	24.0*	194.0*	142.0	18.0	102.0
O=C(Nc1nccs1)c1ccc(-c2ccc(F)cc2)o1	106.0	0.0	3.0	109.0	.	.	.
Cc1ccc(CN2CCSc3ccc(C(=O)NCc4ccco4)cc32)cc1	56.0*[inhibitor]	0.0	-15.0	58.0*[inhibitor]	100.0	-2.0	105.0
Cc1ccc2c(CC(=O)OCc3nc(N)nc(Nc4ccccc4C)n3)coc2c1	117.0	0.0	4.0	101.0	.	.	.
O=C1c2cccc3c([N+](=O)[O-])ccc(c23)C(=O)N1c1ccccn1	105.0	2.0	4.0	104.0	.	.	.
COC(=O)/C(=C\c1ccc2c(c1)c1ccccc1n2C)NC(=O)c1ccccc1	2.0*[inhibitor]	1.0	-9.0	2.0*[inhibitor]	96.0	3.0	102.0
CCCN(CC(=O)Nc1cc(Cl)cc(Cl)c1)CC(=O)Nc1ccc(F)c(F)c1F	99.0	23.0	17.0	165.0*	129.0	18.0	109.0
Cc1ccc(CSCCC(=O)NCCC2=CCCCC2)cc1	130.0*	0.0	1.0	114.0	106.0	2.0	101.0
CCN(CC)c1ccc(N=Cc2ccc(N(CC)CC)cc2O)cc1	97.0	1.0	0.0	98.0	.	.	.
O=C(NC1CCCC1)c1ccc2c(c1)N(Cc1ccccc1)CCS2	99.0	4.0	-2.0	100.0	.	.	.
CC(=O)N/C(=N\c1nc(C)cc(C)n1)Nc1ccccc1Cl	103.0	.	3.0	103.0	.	.	.
O=C1CN(S(=O)(=O)c2cccc(Cl)c2Cl)c2ccccc2N1	102.0	0.0	-3.0	99.0	.	.	.
N#Cc1ccc(OCC(=O)NCC2(N3CCCCC3)CCCCC2)cc1	104.0	0.0	-1.0	103.0	.	.	.
O=C(CN1CCCc2ccccc21)NCCc1ccc(F)cc1	45.0*[inhibitor]	20.0	-20.0	52.0	96.0	-2.0	102.0
